From PubChem BioAssay (NCATS) come the findings set out here.

Inconclusive results are not listed. Activity calls are given as the source filed them. Calls follow the shape of the dose curve; as a rule, active = well fitted inhibition curve with a large enough effect; inconclusive = small, poorly fitted or top-dose-only effect; inactive = no such curve, though single readings can be large or run the other way.

The target in this assay is Retinaldehyde dehydrogenase 3 (Homo sapiens) (UniProt P47895). Kind of assay: qHTS for Inhibitors of the Aldehyde Dehydrogenase Family (ALDH1A3) Primary screen (AID 2061315).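 Also: plate controls were DMSO vehicle for no effect and reference inhibitor for full effect.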 Conditions: ALDH inhibition qHTS; series mostly up to 56 µM; activity change, negative = inhibition: at the top concentration.
As to `COc1c2c(c(C)c3c1C(=O)OC3)O[C@@]1(C)CC(O)C(C(C)(C)O)[C@](C)(CCC(=O)O)[C@H]1C2` (stereo partly specified), the “activity change, negative = inhibition” value was 1.89% [at 28 µM] (inactive).

On to `C=C1CC2(C(=O)O)CC1CCC2C1(C)CCCC2(C)C(=O)OC(O)C21` (stereo unspecified), for which the “activity change, negative = inhibition” value was 3.72% (inactive).

Consider `COc1cc2c(c(OC)c1O)C(c1ccc(O)cc1)C1C(=O)OC3C(COC(=O)C1=C2)OC(CO)(OC1OC(COC(=O)/C=C/c2ccc(OC4OC(C)C(O)C(O)C4O)cc2)C(O)C(O)C1O)C3O` (stereo unspecified), for which the “activity change, negative = inhibition” value is -16.6% [at 16.9 µM] (inactive).

Consider `CCOc1nc(NC(=O)Cc2cc(OC)ccc2OC)cc(N)c1C#N`, for which the “activity change, negative = inhibition” value is -2.56% (inactive).

For `COc1ccc(/C=C/C(=O)O[C@@H]2[C@@H](O)[C@@H](O)[C@H](O[C@H]3[C@@H]4C=CO[C@@H](O[C@@H]5O[C@H](CO)[C@@H](O)[C@H](O)[C@H]5O)[C@@H]4[C@@]4(CO)O[C@@H]34)O[C@H]2C)cc1`, the “activity change, negative = inhibition” value is 2.31% [at 16.9 µM] (inactive).

Turning to `CC1=C2C(O)C(=O)OC(c3ccoc3)C2(C)CCC1O` (stereo unspecified), the “activity change, negative = inhibition” value is -8.65% (inactive).

On to `O=S(=O)(c1ccccc1)N(CC(F)(F)F)c1ccc(C(O)(C(F)(F)F)C(F)(F)F)cc1`, for which the “activity change, negative = inhibition” value was 4.46% (inactive).

Regarding `CC1=CC(=O)[C@@]2(C(C)C)C[C@@H]12`, the “activity change, negative = inhibition” value is 23% (inactive).

On to `CC1=C(CO)C2(C)CCCC(C)(C)C2C(O)C1O` (stereo unspecified), for which the “activity change, negative = inhibition” value was -0.063% (inactive).

`CC1(C)C(=O)N2c3ccccc3C(O)(CC(C(=O)O)n3cnc4ccccc4c3=O)C2N1O` (stereo unspecified): the “activity change, negative = inhibition” value was -4.94% [at 28 µM] (inactive).

In the case of `CC1(C)CCCC2(C)C(CO)C3CCC2C31` (stereo unspecified), the “activity change, negative = inhibition” value is -7.43% (inactive).

Regarding `CC(C)=CCC/C(C)=C/CO[C@@H]1O[C@H](CO[C@@H]2O[C@@H](CO)[C@H](O)[C@H]2O)[C@@H](O)[C@H](O)[C@H]1O`, the “activity change, negative = inhibition” value was -7.65% [at 28 µM] (inactive).

Consider `O=c1[nH]c2ccc(C#CCN3CCC(Cc4ccccc4)CC3)cc2[nH]1`, for which the “activity change, negative = inhibition” value was 0.649% (inactive).

Regarding `CCC(CC)C(=O)Nc1sc2c(c1C#N)CCC(C(C)(C)CC)C2` (stereo unspecified), the “activity change, negative = inhibition” value is 7.64% (inactive).

For `CC1CCC2(NC1)OC1CC3C4CC=C5CC(O[C@@H]6O[C@H](CO)[C@@H](O[C@@H]7O[C@@H](C)[C@H](O)[C@@H](O)[C@H]7O)[C@H](O)[C@H]6O[C@@H]6O[C@@H](C)[C@H](O)[C@@H](O)[C@H]6O)CCC5(C)C4CCC3(C)C1C2C` (stereo partly specified), the “activity change, negative = inhibition” value was 16.2% [at 16.9 µM] (inactive).

`CC1C(=O)OCC2=CC[N+]3([O-])CCC(OC(=O)C(C)(O)C1(C)O)C23` (stereo unspecified): the “activity change, negative = inhibition” value was 12.2% (inactive).

Turning to `O=C(c1ccc2nccnc2c1)N1CCCCC1`, the “activity change, negative = inhibition” value is -8.12% (inactive).

Take `Cc1ccc(S(=O)(=O)n2ccc(-c3c(-c4ccc(Cl)cc4)noc3C)n2)cc1`: the “activity change, negative = inhibition” value was 2.4% (inactive).

Turning to `CC[C@H](C)[C@H](NC(=O)[C@H](Cc1ccc(O)cc1)NC(=O)[C@@H](N)C(C)C)C(=O)N[C@@H](Cc1cnc[nH]1)C(=O)N1CCC[C@H]1C(=O)N[C@@H](Cc1ccccc1)C(=O)O`, the activity change, negative = inhibition is 1.7% [at 5.59 µM] (inactive).

`CCC(C)/C=C(C)/C=C/C1=CC2=C(Cl)C(=O)C(C)(OC(C)=O)C(=O)C2=CN1C(CCCN=C(N)N)C(=O)O` (stereo unspecified): the “activity change, negative = inhibition” value is 1.01% [at 28 µM] (inactive).

On to `Cc1ccc(S(=O)(=O)N2CCC[C@H]2c2ccc(F)cc2)cc1`, for which the “activity change, negative = inhibition” value is 8.54% (inactive).

On to `C=C[C@H]1[C@H](O[C@@H]2O[C@H](CO)[C@@H](O)[C@H](O)[C@H]2O)OC=C(C(=O)OC)[C@H]1C/C=C(/C=O)[C@@H]1C(C(=O)OC)=CO[C@@H](O[C@@H]2O[C@H](CO)[C@@H](O)[C@H](O)[C@H]2O)[C@@H]1C=C`, for which the “activity change, negative = inhibition” value was -5.26% [at 16.9 µM] (inactive).

For the compound `CC12CC(c3ccoc3)OC(=O)C1CCC1(C)C2CCC(O)C1(C)O` (stereo unspecified), the “activity change, negative = inhibition” value was 3.88% (inactive).

Take `CCCOc1ccc(S(=O)(=O)N2CCN(CCO)CC2)cc1-c1nc2c(CCC)cn(CC)c2c(=O)[nH]1`: the “activity change, negative = inhibition” value was 6.85% (inactive).

Take `COC(=O)C1C(c2ccc(O)cc2)C(C(=O)OC)C1c1ccc(O)cc1` (stereo unspecified): the “activity change, negative = inhibition” value was 0.68% (inactive).

Consider `Cc1ccc2c(Nc3ccc(Cl)cc3)nccc2c1Nc1ncccc1-c1ncnc2nc[nH]c12`, for which the “activity change, negative = inhibition” value was 14.2% (inactive).

With `C[C@@H]1O[C@@H](O[C@H]2CC[C@@]3(C)C(CC[C@]4(C)C3CC=C3[C@@H]5CC(C)(C)CC[C@]5(C(=O)O[C@@H]5O[C@H](CO)[C@@H](O)[C@H](O)[C@H]5O)CC[C@]34C)[C@]2(C)CO)[C@H](O)[C@H](O[C@@H]2O[C@H](CO)[C@@H](O)[C@H](O)[C@H]2O)[C@H]1O` (stereo partly specified), the “activity change, negative = inhibition” value was 15.7% [at 16.9 µM] (inactive).

For the compound `CC(C)CCC1(O)C(=O)C(C)(C)C(O[C@@H]2O[C@H](CO)[C@@H](O)[C@H](O)[C@H]2O)C(C)(C)C1O` (stereo partly specified), the “activity change, negative = inhibition” value is -19.7% [at 28 µM] (inactive).

With `C[C@H]1/C=C/C=C/C=C/C=C/C=C/[C@@H](O)[C@H](C(=O)O)[C@H](O)C[C@H](O)CCC[C@H](O)C[C@H](O)C[C@H](O)[C@@H](C)C(=O)O[C@@H]1C`, the “activity change, negative = inhibition” value is -5.13% [at 16.9 µM] (inactive).

With `C/C=C(\C)C(=O)O[C@@H](C)[C@H]1CC[C@]2(O)C3CCC4C[C@@H](OC5CC(OC)C(OC6CC(OC)C(OC7CC(OC)C(OC8OC(C)C(OC9OC(CO)C(O)C(O)C9O)C(OC)C8O)C(C)O7)C(C)O6)C(C)O5)CC[C@]4(C)C3[C@H](O)[C@@H](O)[C@]12C` (stereo partly specified), the activity change, negative = inhibition is -5.31% [at 11.2 µM] (inactive).

Take `OC[C@H]1O[C@@H](OCCc2ccc(O)cc2)[C@H](O)[C@@H](O)[C@@H]1O`: the “activity change, negative = inhibition” value is 3.16% (inactive).
